Max response, outcome and Potency data for eleven compounds are collected here from PubChem BioAssay (NCATS).

Records with an inconclusive call do not appear. A number with no mark means an inactive call. The source made the active and inactive calls. Calls follow the shape of the dose curve; as a rule, active = well fitted inhibition curve with a large enough effect; inconclusive = small, poorly fitted or top-dose-only effect; inactive = flat fitted curve, though single readings scatter.

One assay concerns KB-3-1. The assay can be described thus: Cytotoxic Profiling of Annotated Libraries Using Quantitative High-Throughput Screening (AID 1296008). Also: potency is read from the fitted curve at half-maximal effect. The settings on record: Five cell lines viability, CellTiter-Glo ATP luminescence, 48-72 h; max response: hits give low values. The procedure, abridged: (§1)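 Cells exposed to compounds for 48 or 72 hr at 37 degrees Celsius. Viability read as ATP-coupled luminescence with CellTiter-Glo after 10 min at room temperature.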
(Cellular ATP, detected with luciferase, serves as a proxy for viable cell number.)

Assay [1] has as its system HaCat. The description is as above. The settings on record: Five cell lines viability, CellTiter-Glo ATP luminescence, 48-72 h; max response: hits give low values. The procedure, abridged: as §1
The next assay has as its system NIH3T3. The description is as above. The note with it: Five cell lines viability, CellTiter-Glo ATP luminescence, 48-72 h; max response: hits give low values. An outline of the steps:
as §1

Assay [2] deals with HACAT. Put plainly: qHTS assay to identify novel small-molecules to repurpose for Merkel cell carcinoma treatment (AID 1296009). The note with it: MCC and control cell lines, CellTiter-Glo viability, 72 h; series mostly up to 44.8 µM. The procedure, abridged: (§2)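 CellTiter-Glo luminescence after 72 hr compound exposure at 37 degree celsius gave cell viability. Libraries NPC and MIPE were run as 8- and 11-point dose responses; RLUs normalized to DMSO (negative) and no-cell (cytotoxicity) controls.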

The subject of another assay is MCC-13. The assay is described as above. The settings on record: MCC and control cell lines, CellTiter-Glo viability, 72 h; series mostly up to 46 µM. The procedure, abridged:
as §2

A further assay relates to MCC-26. The description is as above. The note with it: MCC and control cell lines, CellTiter-Glo viability, 72 h; series mostly up to 46 µM. The procedure, abridged: as §2
For a further assay, the system named is MKL-1. The assay is described as above. The settings on record: MCC and control cell lines, CellTiter-Glo viability, 72 h; series mostly up to 46 µM. The procedure, abridged:
as §2

The test system of a further assay is MKL-2. The description is as above. The settings on record: MCC and control cell lines, CellTiter-Glo viability, 72 h; series mostly up to 46 µM. The procedure, abridged:
as §2
% is scaled to controls: 0 for no effect and ±100 for the full control effect.
Also: nearly all actives have a fitted effect of over 60% in size.

As for `CC1(C)CCC[C@]2(C)[C@H]3CC(=O)O[C@]3(C)CC[C@@H]12`, the max response in the assay with KB-3-1 was -11%.
With `CCC(C(=O)O)c1ccc(N2Cc3ccccc3C2=O)cc1` (stereo unspecified), the result in the assay with HaCat [1], in the assay on MCC-13 and in the assay with MCC-26 was inactive. In addition, the max response in the assay with NIH3T3 is 3.06%. The Potency entry with HACAT [2], in the assay on MKL-1 and with MKL-2 was “inactive” throughout.
`COc1cc(Br)c(Nc2nc(-c3c(C)nc4ncccn34)cs2)c(Br)c1`: the Potency in the assay with KB-3-1 was 2310 nM (active); in the assay with NIH3T3, 1460 nM (active).
On to `COc1cc2c(cc1OC)N1C(=O)C[C@]34C=CCN5CC[C@@H]2[C@@H](CC3)[C@]514`, for which the max response was 7.8% in the assay with KB-3-1 and -2.04% in the assay on NIH3T3.
For the compound `CC(C)C[C@H](CC(=O)NO)C(=O)N[C@@H](Cc1ccc2ccccc2c1)C(=O)N[C@@H](C)C(=O)NCCN`, the values for the max response in the assay on KB-3-1 and with NIH3T3 were 7.03% and -2.62%, respectively.
With `Cc1cc(Nc2ccc(NC(=O)c3ccc(Nc4ccnc5ccccc45)cc3)cc2)nc(N)n1`, the Potency in the assay with KB-3-1 was 4610 nM (active); in the assay on NIH3T3, 18400 nM (active).
As to `COC(=O)CC1CC(c2ccc(O)cc2)=NO1` (stereo unspecified), the max response in the assay with KB-3-1 was -14.5%; in the assay on NIH3T3, -0.902%.
For `C=C1C(O)C(O)C2(CC3C(C)=CCC4C(C)(CO)CCCC34C)OC2C1O` (stereo unspecified) the same measures were -3.07% and -5.46%.
In the case of `C[C@H]1C(=O)N2c3ccccc3[C@@]3(O)C[C@@H]4C(=O)N[C@](C)(c5nc6ccccc6c(=O)n54)N1[C@@H]23`, in the assay with KB-3-1, the call was inactive. Besides, in the assay with NIH3T3, the max response was -0.721%.
On to `Cc1[nH]c2ccccc2c1CCNC(=O)c1ccccc1F`, for which the max response in the assay with KB-3-1 was 3.4%; in the assay on NIH3T3, 2.05%.
As to `Cc1cccc(/C=N/Nc2cc(N3CCOCC3)n3nc(-c4ccncc4)cc3n2)c1`, the max response in the assay with KB-3-1 was -17.8%. The Potency with NIH3T3 was 651 nM (active).
